Many of the other results were omitted from the sample, so hits are more common in it than they were.
ROC1-CUL1 inh: inhibitors of human ROC1-CUL1 ubiquitin ligase activity; inhibition, % at 10 µM; in vitro K48 di-Ub FRET, acceptor:donor ratio, 45 min; 140,000 compounds, 0.6% hits; AID 1347404; in the data active = inhibition above about 25%
Target sequence (P62877 whole entry, looked up): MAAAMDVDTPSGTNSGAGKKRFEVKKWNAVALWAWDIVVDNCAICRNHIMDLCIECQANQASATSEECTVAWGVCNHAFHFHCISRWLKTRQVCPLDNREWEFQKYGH
Target sequence (Q13616 whole entry, looked up): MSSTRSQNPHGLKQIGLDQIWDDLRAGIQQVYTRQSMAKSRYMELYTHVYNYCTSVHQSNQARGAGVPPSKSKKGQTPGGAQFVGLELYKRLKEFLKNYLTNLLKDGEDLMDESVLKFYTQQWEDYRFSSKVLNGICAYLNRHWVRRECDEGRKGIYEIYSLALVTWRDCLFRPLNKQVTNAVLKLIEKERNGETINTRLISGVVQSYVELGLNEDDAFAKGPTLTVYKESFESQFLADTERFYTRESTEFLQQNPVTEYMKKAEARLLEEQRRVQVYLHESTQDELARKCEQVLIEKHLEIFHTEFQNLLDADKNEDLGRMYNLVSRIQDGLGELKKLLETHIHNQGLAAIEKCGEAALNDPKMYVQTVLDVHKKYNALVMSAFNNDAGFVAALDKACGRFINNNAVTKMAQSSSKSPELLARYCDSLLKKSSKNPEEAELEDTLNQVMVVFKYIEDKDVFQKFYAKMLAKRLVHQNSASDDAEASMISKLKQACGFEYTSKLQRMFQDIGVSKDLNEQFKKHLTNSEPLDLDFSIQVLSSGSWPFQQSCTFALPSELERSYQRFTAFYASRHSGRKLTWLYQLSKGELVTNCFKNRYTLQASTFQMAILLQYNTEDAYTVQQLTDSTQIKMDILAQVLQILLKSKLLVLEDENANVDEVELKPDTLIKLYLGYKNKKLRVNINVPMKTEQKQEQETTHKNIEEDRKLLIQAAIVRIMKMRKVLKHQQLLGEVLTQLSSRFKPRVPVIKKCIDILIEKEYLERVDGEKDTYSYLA
Numbers without * were called inactive.

SMILES	ROC1-CUL1 inh
Cc1cc(/C=C2\C(=O)NC(=S)N(c3cccc(Cl)c3)C2=O)c(C)n1-c1cc(C(=O)O)cc(C(=O)O)c1	55*
O=C(Nc1ccc(Cl)cc1C(=O)c1ccccc1)c1ccc(F)cc1	-12
COc1ccc(-n2c(CNCc3ccco3)nc3ccccc3c2=O)cc1	9
CCN(CC)c1ccc(C=C2C(=O)NC(=S)NC2=O)c(OC)c1	-4
N=C1C(Cl)C(=O)NC(=O)N1Cc1ccccc1 (configuration not stated)	-4
Cc1ccc(N2C(=O)/C(=C\c3ccc(-c4cccc(C(=O)O)c4)o3)C(=O)NC2=S)cc1	90*
CSCc1nnc2n1-c1ccc(Cl)cc1C(c1ccccc1Cl)=NC2	1
CN(C)C(=O)Oc1c(Br)cc(Br)c(OC(=O)N(C)C)c1Br	9
CCOc1ccc(C(=O)C23CN4CN(CN(C4)C2)C3)cc1	-4
Cn1ncc(I)c1C(=O)Nc1ccc2c(C(F)(F)F)cc(=O)oc2c1	2
O=C1NC(=S)NC(=O)C1=Cc1ccccc1OCc1ccc(C(=O)O)cc1	-10
COCCOC(=O)C1C(=N)OC(C)=C(C(=O)OC(C)C)C12C(=O)Nc1ccccc12 (configuration not stated)	12
COC(=O)c1ccc(-n2c(C)cc(/C=C3\C(=O)NC(=S)N(c4cccc(Cl)c4Cl)C3=O)c2C)c(C)c1	31*
CNc1ccc([N+](=O)[O-])cc1[N+](=O)[O-]	-3
CCOC(=O)C12C(=O)C(=O)NC1(c1ccccc1)N(c1ccccc1)c1ccccc12 (configuration not stated)	2
COC(=O)[C@@H]1[C@H]2c3ccccc3O[C@]1(C)NC(=S)N2C(C)=O	-8
CN(C)C(=O)Oc1ccc(-c2c[n+]3cc(Cl)ccc3n2C)cc1	-4
CN(C)c1ncc(CN2CCCC(C(=O)c3cccc(Cl)c3)C2)s1 (configuration not stated)	-6
O=C1NC(=S)NC(=O)C1=Cc1ccc(O)c(O)c1	10
COC(=O)C1C2c3ccccc3O[C@]1(C)N=c1s/c(=C/c3ccc(OC(F)F)cc3)c(=O)n12 (some centres not stated)	-8
Cc1c([N+](=O)[O-])c([N+](=O)[O-])nn1CC(=O)O	-13
Cc1c(Cl)cccc1N1C(=O)/C(=C/c2ccc(-c3ccc(C(=O)O)cc3)o2)C(=O)NC1=S	52*
Cc1c(Cl)cccc1N1C(=O)/C(=C/c2cc(C)n(-c3ccc(C(=O)O)cc3)c2C)C(=O)NC1=S	35*
O=[N+]([O-])CC1C([N+](=O)[O-])C=Nc2nnnn21 (configuration not stated)	8
O=C1NC(=S)NC(=O)C12C(c1ccccc1)NC(=S)NC2c1ccccc1 (configuration not stated)	35*
SMILES	ROC1-CUL1 inh
N#CC(C#N)=Cc1csc2ccccc12	-15
COc1ccc(C=C2C(=O)N(C)C(=O)N(C)C2=O)cc1	-8
O=C1NC(=O)N(c2ccccc2)C(=O)/C1=C\c1ccccc1	-10
CCN(CC)c1ccc(/C=C2\C(=O)NC(=S)N(c3ccc(OC)cc3OC)C2=O)o1	2
C=CCN1C(=O)C2(c3ccccc31)c1c(c3ccccc3oc1=O)OC(=N)C2C(=O)OCC (configuration not stated)	7
O=C1NC(=S)N(c2ccccc2)C(=O)/C1=C\c1ccc(OCc2ccccc2)c(C(=O)O)c1	10
O=C(c1ccc(C(F)(F)F)cc1)C1CCCN(Cc2ccn[nH]2)C1 (configuration not stated)	6
O=C1NC(=S)N(c2cccc(F)c2)C(=O)/C1=C/c1ccc(Br)o1	94*
COc1ccc(C(=O)C2CCCN(Cc3csc(C(C)=O)c3)C2)cc1F (configuration not stated)	6
CCOC(=O)c1c(C)n(Cc2ccccc2)c2c3nc(N)nnc3c3ccc(Br)cc3c12	9
Cc1c(CN2CCCC(C(=O)c3cccc(C(F)(F)F)c3)C2)cnn1C (configuration not stated)	10
CC(C)(C)N1C(=O)NC(=O)/C(=C/c2c(Cl)cccc2Cl)C1=O	26*
CN1CCN(Cc2cccc(C(F)(F)F)c2)CC1CCO (configuration not stated)	7
CCOC(=O)C1C2C(=O)N(c3ccc(Br)cc3)C(=O)C12c1ccc(Cl)cc1 (configuration not stated)	-6
CC(C)c1ccc(OCC#CCN2CCOCC2)cc1	-5
CCN(CC)C(=O)c1ccc2c(c1)C1C=CCC1C(c1ccc(Cl)cc1)N2 (configuration not stated)	1
CC1=CC(=C2C(=O)NC(=O)NC2=O)C=C(C)N1c1ccc(C(=O)O)cc1	-1
CN1C(=O)CN=C(c2ccccc2)c2cc(Br)ccc21	-7
CN(c1cccc2ccccc12)[N+](=O)[O-]	7
COc1ccc(/C=C2/C(=O)N(Cc3ccco3)C(=O)N(C(C)C)C2=O)cc1	103*
COc1ccc(N2C(=O)/C(=C/c3cc(C)n(-c4ccc(C(=O)O)cc4C)c3C)C(=O)NC2=S)c(OC)c1	37*
CCN(CC)c1ccc(/C=C2\C(=O)NC(=S)N(C)C2=O)o1	-2
CN1C2CCC1CC(NCCN1CCOCC1)C2 (configuration not stated)	-6
O=C(c1ccc(Cl)cc1)C1CCCN(Cc2cccnc2)C1 (configuration not stated)	8
Clc1ccc2c(c1)C(c1ccccc1Cl)=NCc1nnc(CN3CCN(CCSc4ccccc4)CC3)n1-2	-7
